The text below walks through data of PubChem BioAssay.

For orientation: inhibition means the drop in the measured response relative to a control, in per cent.

Unmarked numbers belong to inactive results. For some of these results: Measured potencies and affinities stand elsewhere. The source made the active and inactive calls. Unless noted, the rule behind the calls is not given here.

Experiment [1] is described as follows: antimalarial activity against Dd2 strain (AID 2302;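 active = growth inhibition above 50% at the single 2 µM test dose, taken to imply half-maximal potency below 2 µM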;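 note: 0% = DMSO untreated growth and 100% = chloroquine plus artemisinin killed control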). The note with it: P. falciparum Dd2 in RBCs, LDH growth readout, 72 h; at 2 µM; active compounds read high.
Experiment [2] can be described thus: HepG2 cytotoxicity, primary screen, cytotoxicity control for P. falciparum antimalarial project, cell-based, ATP luminescence (AID 2303;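 active = inhibition above 50%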;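 note: 0% = DMSO wells and 100% = digitonin-killed cells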). The note with it: HepG2 viability, 24-48 h, at 10 µM, active compounds read high.
Experiment [3] has as its target L-lactate dehydrogenase (Plasmodium falciparum (isolate CDC / Honduras)) (UniProt Q27743). In words: PfLDH activity inhibition – cell lysate, 3D7 strain, counter-screen for P. falciparum growth inhibition project (AID 2304).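 Note: 0% = vehicle and 100% = reference inhibitor.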 The note with it: P. falciparum 3D7 crude extract, LDH APAD/NBT absorbance; at 2 µM; active compounds read high. On the technique in general: The purpose of a counterscreen is to sort out artefacts and off-target activity.

The nature of experiment [4]: inhibition of 3D7 malaria parasite growth – strain 3D7 (AID 2306).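 Note: 0% = DMSO wells and 100% = chloroquine plus artemisinin control wells.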 To be noted: P. falciparum 3D7 erythrocytic growth, LDH absorbance, 72 h; at 2 µM; active compounds read high.
In experiment [5] the target is Calcium-dependent protein kinase 1 (Plasmodium falciparum (isolate 3D7)) (UniProt P62344). Description: PfCDPK1 kinase inhibitors, biochemical, TCAMS library (AID 1159585; cut-off not given, nearly all actives have IC50 up to about 0.98 µM;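 note: inhibitors leave more ATP so luminescence rises with inhibition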). To be noted: recombinant PfCDPK1, Kinase-Glo ATP depletion luminescence. In general terms: Kinase-Glo reads ATP consumption through a luciferase reaction.
Chain of Calcium-dependent protein kinase 1 (Plasmodium falciparum (isolate 3D7)) (P62344 whole entry, looked up): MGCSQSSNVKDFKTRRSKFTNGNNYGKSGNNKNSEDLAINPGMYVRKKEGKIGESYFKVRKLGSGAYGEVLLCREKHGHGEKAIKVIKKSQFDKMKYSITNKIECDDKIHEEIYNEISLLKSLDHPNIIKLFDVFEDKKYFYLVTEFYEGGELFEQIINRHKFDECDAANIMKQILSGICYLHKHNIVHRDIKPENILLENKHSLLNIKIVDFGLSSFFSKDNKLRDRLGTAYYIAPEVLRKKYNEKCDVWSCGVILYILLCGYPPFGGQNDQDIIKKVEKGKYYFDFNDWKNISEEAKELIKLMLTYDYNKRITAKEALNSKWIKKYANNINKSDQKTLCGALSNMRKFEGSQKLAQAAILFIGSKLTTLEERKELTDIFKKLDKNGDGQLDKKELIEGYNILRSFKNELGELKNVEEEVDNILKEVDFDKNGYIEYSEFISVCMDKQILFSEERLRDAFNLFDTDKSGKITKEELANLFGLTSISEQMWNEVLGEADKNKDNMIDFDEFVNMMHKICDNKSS
For experiment [6], the target named is Plasmodium falciparum protein kinase 6 (PK6, PF3D7_1337100) (UniProt Q8IDW1). Description: PfPK6 kinase inhibitors, biochemical, TCAMS library (AID 1159586). The note with it: recombinant PfPK6, Kinase-Glo ATP depletion luminescence.
Chain of Plasmodium falciparum protein kinase 6 (PK6, PF3D7_1337100) (Q8IDW1 1-305): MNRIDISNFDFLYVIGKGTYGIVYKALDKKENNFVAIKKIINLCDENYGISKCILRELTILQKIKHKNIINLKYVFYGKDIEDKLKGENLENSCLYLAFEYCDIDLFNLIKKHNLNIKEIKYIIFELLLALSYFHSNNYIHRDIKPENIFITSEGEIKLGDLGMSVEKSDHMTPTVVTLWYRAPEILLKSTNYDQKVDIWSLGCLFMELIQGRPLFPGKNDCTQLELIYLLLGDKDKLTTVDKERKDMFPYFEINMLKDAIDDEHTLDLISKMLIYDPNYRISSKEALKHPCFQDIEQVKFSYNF
Experiment [7] deals with Protein kinase 7 (PK7), Plasmodium falciparum 3D7 (PF3D7_0213400) (UniProt Q7YTF7). In words: inhibition of Plasmodium PK7 catalytic activity – biochemical, TCAMS antimalarial set, Kinase-Glo luminescence (AID 1159587). To be noted: recombinant PfPK7, Kinase-Glo ATP depletion luminescence.
Chain of Protein kinase 7 (PK7), Plasmodium falciparum 3D7 (PF3D7_0213400) (Q7YTF7 1-343): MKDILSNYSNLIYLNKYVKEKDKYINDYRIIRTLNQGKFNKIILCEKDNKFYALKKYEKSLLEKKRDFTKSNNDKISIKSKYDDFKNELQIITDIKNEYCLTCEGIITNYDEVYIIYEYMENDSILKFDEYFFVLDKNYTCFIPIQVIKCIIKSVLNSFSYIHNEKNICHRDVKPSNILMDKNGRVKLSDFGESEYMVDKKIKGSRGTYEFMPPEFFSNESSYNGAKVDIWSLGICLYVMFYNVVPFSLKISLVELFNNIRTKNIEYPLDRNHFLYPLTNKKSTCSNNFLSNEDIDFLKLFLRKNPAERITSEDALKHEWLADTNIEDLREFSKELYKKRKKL
The target of experiment [8] is Calcium-dependent protein kinase 4 (Plasmodium falciparum (isolate 3D7)) (UniProt Q8IBS5). In words: PfCDPK4 kinase inhibitors, biochemical, TCAMS library (AID 1159588; cut-off not given, nearly all actives have IC50 up to about 0.91 µM). To be noted: recombinant PfCDPK4, Kinase-Glo ATP depletion luminescence.
Chain of Calcium-dependent protein kinase 4 (Plasmodium falciparum (isolate 3D7)) (Q8IBS5 whole entry, looked up): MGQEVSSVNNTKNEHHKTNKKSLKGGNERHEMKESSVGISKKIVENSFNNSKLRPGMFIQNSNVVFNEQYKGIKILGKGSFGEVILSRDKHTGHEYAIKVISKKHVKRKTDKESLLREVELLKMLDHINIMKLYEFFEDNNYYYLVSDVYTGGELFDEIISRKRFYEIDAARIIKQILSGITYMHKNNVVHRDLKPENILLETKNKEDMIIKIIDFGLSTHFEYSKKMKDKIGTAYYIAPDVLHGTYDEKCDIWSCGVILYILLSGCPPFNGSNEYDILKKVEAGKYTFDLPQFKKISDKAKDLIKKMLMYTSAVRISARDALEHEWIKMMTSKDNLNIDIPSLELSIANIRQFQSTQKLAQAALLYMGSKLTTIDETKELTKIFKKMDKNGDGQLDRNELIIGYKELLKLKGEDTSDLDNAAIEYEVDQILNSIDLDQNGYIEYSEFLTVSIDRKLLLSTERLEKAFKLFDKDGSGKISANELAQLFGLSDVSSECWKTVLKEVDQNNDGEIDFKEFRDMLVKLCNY

Chain of L-lactate dehydrogenase (Plasmodium falciparum (isolate CDC / Honduras)) (Q27743 whole entry, looked up): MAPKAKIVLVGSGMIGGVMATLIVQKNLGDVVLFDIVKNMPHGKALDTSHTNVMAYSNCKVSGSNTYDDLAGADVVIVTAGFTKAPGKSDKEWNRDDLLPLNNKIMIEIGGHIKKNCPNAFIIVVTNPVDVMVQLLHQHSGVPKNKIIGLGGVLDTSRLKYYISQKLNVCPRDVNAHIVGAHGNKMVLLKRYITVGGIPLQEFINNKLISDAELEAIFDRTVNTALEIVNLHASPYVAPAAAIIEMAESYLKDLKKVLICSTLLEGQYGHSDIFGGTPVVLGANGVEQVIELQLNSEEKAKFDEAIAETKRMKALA

Take `c1cc(CNC2CCN(CC3CCCCC3)CC2)cc(-n2ccnc2)c1`: the growth inhibition in experiment [1] is 97% (active); in experiment [4], 102% (active). The figures for the inhibition in experiment [2] and in experiment [3] were 3% and 1%, respectively. Further, the outcome in experiment [5], in experiment [6], in experiment [7] and in experiment [8] was inactive.

Regarding `N#CCCN1CCN(Cc2cccc(-c3ccc(-c4nc5ccccc5[nH]4)cc3)c2)CC1`, the growth inhibition is 20% in experiment [1] and 93% (active) in experiment [4]. Moreover, the inhibition in experiment [2] is 18%; in experiment [3] it was -9%. Also, the outcome in experiment [5], in experiment [6], in experiment [7] and in experiment [8] was inactive.

For the compound `NC1=NC(c2ccccc2)(c2ccccc2)C(=O)N1Cc1ccccc1Br`, the growth inhibition in experiment [1] is 38%; in experiment [4], 93% (active). The inhibition was 36% in experiment [2] and 4% in experiment [3]. Besides, the result in experiment [5], in experiment [6], in experiment [7] and in experiment [8] was inactive.

As for `CN1CCN(CCCN(Cc2ccc(-c3cccc(CNCc4ccc5c(c4)OCO5)c3)cc2)C(=O)CCC2CCCC2)CC1`, the growth inhibition in experiment [1] is 85% (active); in experiment [4] it was 92% (active). Besides, the values for the inhibition in experiment [2] and in experiment [3] were 24% and -5%, respectively. The result in experiment [5], in experiment [6], in experiment [7] and in experiment [8] was inactive.

For the compound `Cc1nc2nc(N)nc(N)c2c(C)c1Cc1ccc(O)cc1`, the growth inhibition in experiment [1] was 0%; in experiment [4], 94% (active). Moreover, the inhibition in experiment [2] is 64% (active); in experiment [3], 1%. Besides, the result in experiment [5], in experiment [6], in experiment [7] and in experiment [8] was inactive.

For `CCOC(=O)c1ccc(N2CCCCC2)c(NC(=O)C(Cl)(Cl)Cl)c1`, the results for the growth inhibition in experiment [1] and in experiment [4] were 97% (active) and 96% (active), respectively. Also, the inhibition is 11% in experiment [2] and 1% in experiment [3]. Moreover, the result in experiment [5], in experiment [6], in experiment [7] and in experiment [8] was inactive.

In the case of `CC1(C)Cc2c(oc3ncn(CCn4cnc5oc6c(c5c4=N)CC(C)(C)SC6)c(=N)c23)CS1`, the values for the growth inhibition in experiment [1] and in experiment [4] were 93% (active) and 98% (active), respectively. For the same compound, the inhibition in experiment [2] is -11%; in experiment [3], 0%. The outcome in experiment [5], in experiment [6], in experiment [7] and in experiment [8] was inactive.

`O=C(Nc1cccc(-c2cccc(-c3nc4ccccc4[nH]3)c2)c1)c1csnn1`: the growth inhibition in experiment [1] is 27%; in experiment [4] it was 90% (active). The values for the inhibition in experiment [2] and in experiment [3] were 31% and 5%, respectively. Further, the outcome in experiment [5], in experiment [6], in experiment [7] and in experiment [8] was inactive.

For `Cc1ccc2[nH]c(-c3ccccc3N)cc2c1`, the values for the growth inhibition in experiment [1] and in experiment [4] were 8% and 97% (active), respectively. In addition, the values for the inhibition in experiment [2] and in experiment [3] were 11% and 8%, respectively. Moreover, the outcome in experiment [5], in experiment [6], in experiment [7] and in experiment [8] was inactive.

Take `CC1(C)N=C(N)N=C(N)N1OCOc1ccc(Cl)cc1`: the growth inhibition in experiment [1] was 96% (active); in experiment [4], 94% (active). Also, the values for the inhibition in experiment [2] and in experiment [3] were 68% (active) and 6%, respectively. The outcome in experiment [5], in experiment [6], in experiment [7] and in experiment [8] was inactive.

`O=C(c1ccco1)N1CCN(c2ccc([N+](=O)[O-])c(NC3CC3)c2)CC1`: the growth inhibition in experiment [1] is 99% (active); in experiment [4], 101% (active). Further, the inhibition in experiment [2] was -8%; in experiment [3], 0%. Besides, the result in experiment [5], in experiment [6], in experiment [7] and in experiment [8] was inactive.

As for `COc1ccc(C(=O)Nc2ccc(-c3ccc([N+](=O)[O-])cc3)cc2)cc1CCCN(C)C`, the values for the growth inhibition in experiment [1] and in experiment [4] were 9% and 98% (active), respectively. Besides, the inhibition in experiment [2] was 20%; in experiment [3], 1%. In addition, the outcome in experiment [5], in experiment [6], in experiment [7] and in experiment [8] was inactive.

Take `CCN(CC)CCNC(=O)c1ccc(NC(=O)c2cc(-c3ccncc3)nc3ccccc23)cc1`: the growth inhibition in experiment [1] was 2%; in experiment [4] it was 97% (active). Also, the inhibition in experiment [2] is 1%; in experiment [3], -3%. Further, the result in experiment [5], in experiment [6], in experiment [7] and in experiment [8] was inactive.

Take `O=C(c1ccccc1[N+](=O)[O-])N(Cc1ccccc1)c1ccccn1`: the growth inhibition in experiment [1] was -2%; in experiment [4] it was 91% (active). Besides, the inhibition in experiment [2] is 0%; in experiment [3] it was -1%. Further, the outcome in experiment [5], in experiment [6], in experiment [7] and in experiment [8] was inactive.

Take `O=[N+]([O-])c1cc(C(c2ccc(O)c([N+](=O)[O-])c2)C(Cl)(Cl)Cl)ccc1O`: the growth inhibition in experiment [1] is 98% (active); in experiment [4] it was 93% (active). Moreover, the inhibition in experiment [2] is 2%; in experiment [3], 3%. The outcome in experiment [5], in experiment [6], in experiment [7] and in experiment [8] was inactive.

With `CCCC(C)Nc1nc(C)cc(N[C@@H](Cc2ccccc2)C(=O)Nc2ccccc2)n1` (stereo not given in full), the results for the growth inhibition in experiment [1] and in experiment [4] were 67% (active) and 100% (active), respectively. The values for the inhibition in experiment [2] and in experiment [3] were 50% (active) and -2%, respectively. In addition, the result in experiment [5], in experiment [6], in experiment [7] and in experiment [8] was inactive.

Take `N#Cc1ccc2c(c1)CCN(CCC1CCC(NC(=O)c3ccc(-c4ccccn4)s3)CC1)CC2` (stereo not given): the values for the growth inhibition in experiment [1] and in experiment [4] were 9% and 92% (active), respectively. Moreover, the inhibition in experiment [2] was 16%; in experiment [3], 1%. Moreover, the result in experiment [5], in experiment [6], in experiment [7] and in experiment [8] was inactive.

Turning to `Cc1nc(-c2nc(NCCc3cnccn3)ncc2-c2ccsc2)sc1C`, the growth inhibition in experiment [1] was 40%; in experiment [4], 98% (active). Moreover, the results for the inhibition in experiment [2] and in experiment [3] were -7% and 0%, respectively. The outcome in experiment [5], in experiment [6], in experiment [7] and in experiment [8] was inactive.

For the compound `O=C(c1ccccc1)N(Cc1ccccc1-c1ccc(CNCCc2ccccc2)cc1)C1CCN(Cc2ccccc2)CC1`, the results for the growth inhibition in experiment [1] and in experiment [4] were 69% (active) and 95% (active), respectively. Also, the inhibition was 95% (active) in experiment [2] and -7% in experiment [3]. Further, the result in experiment [5], in experiment [6], in experiment [7] and in experiment [8] was inactive.

On to `Cc1ccc(S(=O)(=O)n2nccc2-c2c(-c3ccc(Cl)cc3)noc2C)cc1`, for which the growth inhibition in experiment [1] and in experiment [4] was 97% (active) throughout. Moreover, the figures for the inhibition in experiment [2] and in experiment [3] were -1% and -2%, respectively. The outcome in experiment [5], in experiment [6], in experiment [7] and in experiment [8] was inactive.
